Source: PubChem BioAssay
USP1-UAF1 inh: Inhibitors of USP1/UAF1: Primary Screen | Ubiquitin carboxyl-terminal hydrolase 1 (Homo sapiens), O94782 | recombinant USP1/UAF1, Ub-Rhodamine cleavage fluorescence | Potency, µM (series often up to 57.1 µM), most hits filed as inhibitors | 390,000 compounds, 0.23% hits | AID 743255, 2014; active means well fitted inhibition curve with a large enough effect; inconclusive means small, poorly fitted or top-dose-only effect; inactive means no such curve, though single readings can be large or run the other way; further: nearly all actives have a fitted effect of over 60% in size
Target sequence (O94782 whole entry, looked up): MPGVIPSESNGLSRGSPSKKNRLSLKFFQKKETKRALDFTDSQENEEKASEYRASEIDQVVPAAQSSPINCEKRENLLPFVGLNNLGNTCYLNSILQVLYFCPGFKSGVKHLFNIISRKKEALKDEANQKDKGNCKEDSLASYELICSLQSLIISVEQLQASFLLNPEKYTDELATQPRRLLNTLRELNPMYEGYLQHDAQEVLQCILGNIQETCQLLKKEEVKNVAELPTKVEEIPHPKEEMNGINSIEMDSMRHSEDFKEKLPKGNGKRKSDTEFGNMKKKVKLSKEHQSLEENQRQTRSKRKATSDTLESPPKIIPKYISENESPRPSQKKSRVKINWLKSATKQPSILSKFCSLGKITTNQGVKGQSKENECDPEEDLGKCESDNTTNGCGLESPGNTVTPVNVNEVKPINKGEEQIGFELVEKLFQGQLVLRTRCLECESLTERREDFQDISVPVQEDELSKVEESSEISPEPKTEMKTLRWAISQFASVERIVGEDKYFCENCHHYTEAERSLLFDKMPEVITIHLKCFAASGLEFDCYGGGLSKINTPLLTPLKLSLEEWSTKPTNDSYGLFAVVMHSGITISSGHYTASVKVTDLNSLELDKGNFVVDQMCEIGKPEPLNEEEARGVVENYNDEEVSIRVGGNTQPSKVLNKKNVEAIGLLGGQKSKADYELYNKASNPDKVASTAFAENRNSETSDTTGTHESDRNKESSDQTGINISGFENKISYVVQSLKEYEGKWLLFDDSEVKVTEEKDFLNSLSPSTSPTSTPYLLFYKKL
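In this screen, compounds sit with the deubiquitinase complex (1nM) for 15 min at room temperature before Ub-Rho is added at 150nM final. Fluorescence rise is then followed for 6 reads every 60 seconds.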
hERG WT inh: qHTS for Inhibitors of KCHN2 3.1: Wildtype qHTS; Voltage-gated inwardly rectifying potassium channel KCNH2 (Homo sapiens), Q12809; U2OS, BacMam KCNH2, thallium flux FluxOr; hits give low values; activity change, % at 1.84 µM; 340,000 compounds, 0.37% hits; AID 720551, 2013;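 active means maximum activity change below -70%; inconclusive means maximum activity change between -70% and -50%; inactive means maximum activity change above -50%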
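U2OS cells transduced with wild-type KCNH2 virus are loaded with FluxOr dye for 45 min, and thallium flux is measured in kinetic reads before and after stimulation buffer. Rate constants are normalized to DMSO controls.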
KCNH2 3.1 inh: qHTS for Inhibitors of KCHN2 3.1: Mutant qHTS | Potassium voltage-gated channel subfamily H member 2, brain isoform KCNH2 3.1 (human) | U2OS KCNH2 3.1, thallium flux FluxOr; hits give low values | activity change, % (tested at about 1.8 µM) | 340,000 compounds, 0.95% hits;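 active means maximum activity change below -70%; inconclusive means maximum activity change from -70% to -50%; inactive means maximum activity change above -50%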;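 further: thallium influx rate constant from kinetic fluorescence after stimulation buffer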
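Virally transduced U2OS (3.1 isoform, 4 h infection in dark at RT) → overnight 37 C → FluxOr + Red40 in HBSS/HEPES, 45 min → stimulation buffer, 2 min kinetic read → rate constant vs DMSO controls.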
Giardia killer: Small Molecules that selectively kill Giardia lamblia: qHTS. Giardia lamblia trophozoite viability. activity change, % at 7.66 µM, hits read low. 340,000 compounds, 0.15% hits; in the data active means activity change below about -80%; inconclusive means between about -30% and that limit;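 further: parasites exposed to compound for two days anaerobically before the ATP read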
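Killing of trophozoites was scored by loss of ATP luminescence after a 48 hrs anaerobic exposure to compounds at 37 deg C, using 100 cells per well.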
FBPA coupling cs: qHTS Assay for Inhibitors of Fructose-1,6-bisphosphate Aldolase from Giardia Lamblia: Coupling assay counterscreen. activity change, negative = inhibition, % at 58.2 µM, hits read low. AID 2472, 2010. 290,000 compounds, 0.67% hits. coupling enzyme system counterscreen, AmpLite Red fluorescence; in the data active means activity change below about -30%
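Coupling enzymes only (glyceraldehyde-3-phosphate) + compound, at 57.5 uM final, 10 min RT; add substrate/coupling/AmpLite Red mix, 20 min RT; fluorescence ex 525/em 598 nm. Actives flag coupling-system interference.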
A number is an active result. This is a sample that favours compounds with a hit; in the whole collection about 1.7% have one here.

Screening CN1Cc2c(ccc3c2OCO3)C2C(O)Cc3cc4c(cc3C21)OCO4 (centres undefined) returned FBPA coupling cs inactive.
For Cc1ccc(Cn2nnnc2CN2CCC(n3nnc4cc(C)ccc43)CC2)cc1 the results were USP1-UAF1 inh inactive, hERG WT inh inactive, KCNH2 3.1 inh inactive, Giardia killer inactive and FBPA coupling cs inactive.
For CC(C)OCCCNC(=O)c1c(N)n(CC2CCCO2)c2nc3ccccc3nc12 (centres undefined) the results were USP1-UAF1 inh 28.2µM, hERG WT inh inactive, KCNH2 3.1 inh inactive, Giardia killer inactive and FBPA coupling cs -46.7.
`CCCNC(=O)c1c(N)n(CC2CCCO2)c2nc3ccccc3nc12` (centres undefined) gave USP1-UAF1 inh inconclusive, hERG WT inh inactive, KCNH2 3.1 inh inactive, Giardia killer inactive and FBPA coupling cs -51.0.
CC(C)OC(=O)c1c(N)n(CC2CCCO2)c2nc3ccccc3nc12 (centres undefined) was read as USP1-UAF1 inh inactive, hERG WT inh inactive, KCNH2 3.1 inh inactive, Giardia killer inactive and FBPA coupling cs inactive.
Nc1c(C(=O)OC2CCCCC2)c2nc3ccccc3nc2n1CC1CCCO1 (centres undefined) was read as USP1-UAF1 inh inactive, hERG WT inh inactive, KCNH2 3.1 inh inactive, Giardia killer inactive and FBPA coupling cs inactive.
Screening COCCCn1c(N)c(C(=O)NCCC(C)C)c2nc3ccccc3nc21 returned USP1-UAF1 inh 22.4µM, hERG WT inh inactive, KCNH2 3.1 inh inactive, Giardia killer inactive and FBPA coupling cs -45.9.
Screening CCCCC(C#N)(Cn1cncn1)c1ccc(Cl)cc1 (centres undefined) returned FBPA coupling cs inactive.
`CCCCOCCCn1c(N)c(C(=O)OCCOC)c2nc3ccccc3nc21` gave USP1-UAF1 inh inactive, hERG WT inh inactive, KCNH2 3.1 inh inactive, Giardia killer inactive and FBPA coupling cs inactive.
Screening O=C1C=Cc2ccccc2C1=O returned FBPA coupling cs -81.7.
For CC(=O)Nc1c2sscc-2n(C)c1=O the results were FBPA coupling cs inactive.
`CCCCNC(C)Cc1ccccc1` (centres undefined) gave USP1-UAF1 inh inactive, hERG WT inh inactive, KCNH2 3.1 inh inactive and Giardia killer inactive.
CCCCn1c(NC(=O)c2ccco2)c(C(=O)OCC)c2nc3ccccc3nc21 was read as USP1-UAF1 inh 25.1µM, hERG WT inh inactive, KCNH2 3.1 inh inactive, Giardia killer inactive and FBPA coupling cs -45.6.
For COc1ccc2c(c1)CC1(CN2C)C(=O)NC(=O)N(CCc2ccccc2)C1=O (centres undefined) the results were USP1-UAF1 inh inactive, hERG WT inh inactive, KCNH2 3.1 inh -94.9, Giardia killer inactive and FBPA coupling cs inactive.
CN1CCN(c2ccc([N+](=O)[O-])c3cccnc23)CC1 was read as USP1-UAF1 inh inactive, hERG WT inh inactive, KCNH2 3.1 inh inactive, Giardia killer -83.6 and FBPA coupling cs inactive.
Screening CN1CCN(c2ncc(C=O)s2)CC1 returned USP1-UAF1 inh inactive, hERG WT inh inactive, KCNH2 3.1 inh inconclusive, Giardia killer inactive and FBPA coupling cs -37.4.
Screening CCCCn1c(NS(=O)(=O)c2ccc(C)cc2)c(C(=O)OCC)c2nc3ccccc3nc21 returned USP1-UAF1 inh inconclusive, hERG WT inh inactive, KCNH2 3.1 inh inactive, Giardia killer inactive and FBPA coupling cs inactive.
`CN(C)c1ccc(/C=C/C=C/c2sc3ccccc3[n+]2C)cc1` gave USP1-UAF1 inh inactive, hERG WT inh inactive, KCNH2 3.1 inh inactive, Giardia killer inactive and FBPA coupling cs inactive.
Screening CN(C)c1ccc(/C=C/c2cc[n+](C)c3ccccc23)cc1 returned USP1-UAF1 inh inactive, hERG WT inh inactive, KCNH2 3.1 inh inactive, Giardia killer inactive and FBPA coupling cs -41.7.
FC(F)(F)c1ccc2c(c1)nnn2C1CCN(Cc2nnnn2Cc2ccccc2)CC1 was read as USP1-UAF1 inh inactive, hERG WT inh inactive, KCNH2 3.1 inh -76.1, Giardia killer inactive and FBPA coupling cs inactive.
For CC(C)=CCCC1(C)C=Cc2c(O)c3c(c(CC=C(C)C)c2O1)OC12C(=CC4CC1C(C)(C)OC2(C/C=C(/C)C(=O)O)C4=O)C3=O (centres undefined) the results were FBPA coupling cs inactive.
COc1ccc(CC(C)NCCC(c2ccccc2)c2ccccc2)cc1 (centres undefined) was read as USP1-UAF1 inh inactive, hERG WT inh -95.6, KCNH2 3.1 inh -100.6, Giardia killer inactive and FBPA coupling cs inactive.
`CCCCn1c(N)c(C(=O)OCCOC)c2nc3ccccc3nc21` gave USP1-UAF1 inh inactive, hERG WT inh inactive, KCNH2 3.1 inh inactive, Giardia killer inactive and FBPA coupling cs inactive.
Screening Nc1cc2nc3ccccc3nc2cc1N returned USP1-UAF1 inh inactive, hERG WT inh inactive, KCNH2 3.1 inh inactive, Giardia killer inactive and FBPA coupling cs -33.8.
CCOC(=O)CCN(SN(C)C(=O)Oc1cccc2c1OC(C)(C)C2)C(C)C was read as FBPA coupling cs inactive.
Screening Cc1ccc(Cn2nnnc2CN2CCC(n3nnc4cc(C(F)(F)F)ccc43)CC2)cc1 returned USP1-UAF1 inh inactive, hERG WT inh inconclusive, KCNH2 3.1 inh -92.8, Giardia killer inactive and FBPA coupling cs inactive.
Screening C[C@@H]1OC=C2[C@@H](O)[C@H]3O[C@H]3C(=O)[C@@]23[C@H]1[C@H]1C2=C([C@@H](O)[C@H]4O[C@@H]4C2=O)[C@@H]3O[C@@H]1C returned FBPA coupling cs inactive.
Screening Cc1nc2cc(F)ccc2n1C1CCN(Cc2nnnn2CCc2ccccc2)CC1 returned USP1-UAF1 inh inactive, hERG WT inh inactive, KCNH2 3.1 inh inactive, Giardia killer inactive and FBPA coupling cs inactive.
For Cc1nc2cc(C(F)(F)F)ccc2n1C1CCN(Cc2nnnn2CCc2ccccc2)CC1 the results were USP1-UAF1 inh inactive, hERG WT inh inactive, KCNH2 3.1 inh -80.6, Giardia killer inactive and FBPA coupling cs inactive.
For CN1C2CCCC1CC(=O)C2 the results were FBPA coupling cs inactive.
`CCOCCCn1c(N)c(C(=O)Nc2sc3c(c2C(=O)OC)CCCC3)c2nc3ccccc3nc21` gave USP1-UAF1 inh inactive, hERG WT inh inactive, KCNH2 3.1 inh inactive, Giardia killer inactive and FBPA coupling cs -44.7.
Screening Cc1ccsc1C(=O)C1CCCN(Cc2ccc(-n3cccn3)cc2)C1 (centres undefined) returned USP1-UAF1 inh inactive, hERG WT inh inactive, KCNH2 3.1 inh -71.8, Giardia killer inconclusive and FBPA coupling cs inactive.
`CCOC(=O)c1ncc2[nH]c3ccc(OCc4ccccc4)cc3c2c1COC` gave FBPA coupling cs inactive.
`CC(Cc1ccc(C(C)(C)C)cc1)CN1CC(C)OC(C)C1` (centres undefined) gave FBPA coupling cs inactive.
